Bioassay records deposited in PubChem by National Center for Advancing Translational Sciences (NCATS).
Only some compounds are listed: those with a hit (about 7.9% of all), similar ones and a draw of the others.
LASV entry inh: qHTS for Inhibitors of binding or entry into cells for Lassa Virus | Potency, µM (highest dose often 37.9 µM), inactives show top-dose activity change, negative = inhibition, actives largely listed as inhibitors | 300,000 tested, 1.2% active | Lassa virus pseudotype entry inhibition, cell reporter; calls by dose curve; tested in HEK293 cells; also: potency is read from the fitted curve at half-maximal effect; nearly all actives have a fitted effect of over 50% in size
MARV entry inh: qHTS for inhibitors of binding or entry into cells for Marburg Virus; Marburg virus pseudotyped entry inhibition, cell reporter; Potency, µM (titrated, usually from 37.8 µM), inactives show at the top dose activity change, negative = inhibition, actives largely listed as inhibitors; 300,000 tested, 1.8% active; calls by dose curve; tested in HEK293 cells; also: potency is read from the fitted curve at half-maximal effect
FMDV antiviral: High Throughput Screening for Foot and Mouth Disease Virus Antivirals. AID 1159524, 2015. Potency, µM (doses to about 57.9 µM), for the others: top-dose activity change, negative = inhibition, hits mostly inhibitors. 410,000 tested, 1.2% active. FMDV antiviral cell-based qHTS; calls by dose curve; tested in HEK293T cells; also: read-out not given here; potency is read from the fitted curve at half-maximal effect; nearly all actives have a fitted effect of over 45% in size
HCV inhibitor: qHTS Assay for Inhibitors of Hepatitis C Virus (HCV); Huh7.5.1 HCVcc-Cre infection, luciferase reporter, 44 h; Potency, µM (top dose mostly 41.8 µM), without a hit: at the highest dose activity change, negative = inhibition, most hits filed as inhibitors; 340,000 tested, 3.4% active; active = well fitted inhibition curve with a large enough effect; inconclusive = small, poorly fitted or top-dose-only effect, or another doubt; inactive = no such curve, though single readings can be large or run the other way; also: potency is read from the fitted curve at half-maximal effect
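After 44 h co-culture of compound, cells and HCVcc-Cre (~0.5 moi), substrate is added for 15 min at room temperature and luciferase measured over 15 sec. Cells were seeded at 1,000/well and pre-cultured 4 h.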
HCMV inh: qHTS Assay for inhibitors of the human cytomegalovirus (HCMV); HFF cells, HCMV-luciferase reporter, 72 h; hits give low values; activity change, negative = inhibition, % at 57.5 µM; 410,000 tested, 4.5% active; in the data active = activity change below about -60%; inconclusive = no clear call, values can overlap the other calls; inactive = above about -39%
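Human foreskin fibroblasts infected with luciferase-reporter HCMV at MOI 1 PFU/cell, compounds at two doses. Luciferase measured 72 h post infection; normalized to buffer-only basal and Salinomycin (10uM) controls.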
Numbers without * were called inactive; ? = inconclusive; · = no result shown; [ ] = remark or other dose. % is scaled to controls: 0 for no effect and ±100 for the full control effect.

SMILES	LASV entry inh	MARV entry inh	FMDV antiviral	HCV inhibitor	HCMV inh
C[C@H](NC(=O)c1cccc2ccccc12)C(O)c1nc2ccccc2[nH]1 (some centres undefined)	·	·	·	·	-9
COc1cccc(/C=N/NC(=O)C(=O)Nc2ccccc2OC(F)(F)C(F)F)c1O	?	8.9µM*	-27%	?	-94*
CCOC(=O)C(C)N1c2cccc3cccc(c23)S1(=O)=O (centres undefined)	·	·	-17%	·	18
Cn1cnc(S(=O)(=O)N[C@H]2CC[C@@]34CCCN3C(=O)CCC[C@H]4[C@H]2Cc2ccccc2)c1	·	·	·	·	7
CCOc1ccc2nc(SCC(=O)NCc3ccccc3OC)[nH]c2c1	?	1%[46.1 µM]	8%	-11%	-6
CCN1CCN(c2ccc(S(=O)(=O)N3CCCCC3)cc2NC(=O)c2ccc([N+](=O)[O-])s2)CC1	?	?	-28%	35µM*	-26
O=C(Nc1ccc(Cl)cc1)Nc1ccc(Cl)c(C(F)(F)F)c1	·	·	·	·	-99*
CCOc1ccc(NS(=O)(=O)c2ccc(C(=O)N(CC)CC(=O)NCc3cccs3)cc2)cc1	?	?	-18%	-21%	17
CCCc1cc(=O)oc2cc(C)c3c(-c4cccc(OC)c4)coc3c12	5%[46.1 µM]	-3%[46.1 µM]	-15%	·	-2
CC1CCCC(C)N1C(=O)c1ccc(S(=O)(=O)NCc2ccco2)cc1 (centres undefined)	20%	8%[46.1 µM]	-12%	11%	-76*
CN(C)S(=O)(=O)c1cccc(NC(=S)N/N=C/c2cccc(O)c2)c1	-18%	11%	?	7%	-15
COc1cc(C(=O)NCc2ccccc2)ccc1OC(F)F	5%	9%	22%	0%	-27
COc1ccc(NC(=O)c2cccc3c(-c4ccc(O)c(OC)c4)coc23)cc1	·	·	-5%	·	20
COc1ccc(C=CC(=O)c2ccc(OC)c(OC)c2)cc1O	·	·	-13%	·	47
Cc1ccc(CSCC(=O)NCc2ccco2)cc1	1.4µM*	-11%	4%	1%	-30
CCOc1ccc(NS(=O)(=O)c2ccc3c(c2)N(C(C)=O)CCS3)cc1	·	·	-11%	?	-65*
CCCCn1cc2c(c1-c1cccc(C)c1)c(=O)n(C)c(=O)n2C	·	·	-24%	10µM*	12
COc1ccccc1NC(=S)NC(=O)c1ccc(-c2ccc(Cl)cc2)o1	-22%	-15%	·	?	-63*
O=C(CSC1=NS(=O)(=O)c2cc(F)ccc2N1)Nc1cccc(F)c1	-1%[46.1 µM]	4%	-4%	10%	-17
COc1cccc(-n2c(/C=C/c3ccccn3)nc3ccccc3c2=O)c1	?	?	-29%	13%	?
C#CC[C@@]1(C(=O)OC)C=C[C@@H](C)[C@H](c2ccccc2Br)N1C(=O)C(F)(F)F	·	-2%[14.2 µM]	·	·	·
O=C1Nc2cc(C(=O)NCCCN3CCCC3)ccc2S/C1=C\c1ccccc1	·	·	-24%	11µM*	?
COc1ccc2c(c1OC)c(=O)n1c3ccc(OC(C)C(=O)NCCN4CCOCC4)cc3c3ccnc2c31 (centres undefined)	·	·	-19%	?	-3
CC(Sc1nnnn1C)C(=O)Nc1ccc2c(c1)OCCO2 (centres undefined)	?	1%[46.1 µM]	57%	17%	42
COc1ccc(N(Cc2cc3ccccc3[nH]c2=O)C(=O)C2CCCO2)cc1 (centres undefined)	-11%	0%	-25%	7%	-65*
SMILES	LASV entry inh	MARV entry inh	FMDV antiviral	HCV inhibitor	HCMV inh
CCCN(CC(=O)Nc1ccccc1C)C(=O)C1CCN(S(=O)(=O)c2ccc3c(c2)OCCO3)CC1	·	·	-5%	-5%	63
Cc1nc(C)c(-c2ccc(SCC(=O)Nc3ccc(Br)cc3)nn2)s1	?	·	-17%	·	-69*
Cc1ccccc1Cn1c(=O)n(CC2CCC(C(=O)N3CCC(C)CC3)CC2)c(=O)c2sccc21 (centres undefined)	?	·	?	·	-75*
Cc1c(C(=O)Nc2ccc(F)cc2)oc2ccc(S(=O)(=O)N3CCC4(CC3)OCCO4)cc12	?	5.8µM*	22µM*	4.5µM*	-63*
COc1ccc(/C=C2\COc3ccccc3C2=O)cc1OC	?	?	-23%	-27%	?
Cc1ccn2c(Nc3ccc4c(c3)OCO4)c(-c3ccco3)nc2c1	-9%[46.1 µM]	?	40%	·	50
